In the supplement of paper PMC10849652:
Of roughly 7,900 targets only a part is listed; those with a hit were picked by preference. About 0.6% of all pairs of compound and target were hits.

Target: YIPF4 (UniProt Q9BSR8)
Assay: log2 fold change, soluble protein after heating vs DMSO (PISA); higher = thermal stabilisation; K562 cells, 10 uM, 30 min; active = over 0.2 and 3.5 SD of the protein, either way, in both replicates (recomputed)
How it was run: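 Thermal stability values are relative to control samples and come from duplicates. They are expressed as log2 fold changes. For measurement, K562 cells (2×10^6 cells/mL) received 10 μM compound for 30 min, and aliquots were heated for 3 min over 48°C-58°C, pooled, and extracted at 4°C in PBS with 0.5% NP-40. Soluble protein, the supernatant after 21,000xg for 90 min, was quantified by TMTpro 16plex LC-MS/MS with equalised channel sums.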

YIPF4, sequence (Q9BSR8 whole entry, looked up): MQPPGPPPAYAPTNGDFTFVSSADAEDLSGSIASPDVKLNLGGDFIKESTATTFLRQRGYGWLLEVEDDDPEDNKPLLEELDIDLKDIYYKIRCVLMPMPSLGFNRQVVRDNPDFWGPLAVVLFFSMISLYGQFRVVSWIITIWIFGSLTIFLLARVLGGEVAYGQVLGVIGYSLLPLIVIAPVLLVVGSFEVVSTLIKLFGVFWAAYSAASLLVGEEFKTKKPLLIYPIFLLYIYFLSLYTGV

log2 fold change, inactive:
CN1CCN(CCOc2cc(OC3CCOCC3)c3c(Nc4c(Cl)ccc5c4OCO5)ncnc3c2)CC1 [saracatinib] 0.072
C[C@@H](N)c1ccc(C(=O)Nc2ccnc3[nH]ccc23)cc1 -0.089
Fc1ccc(Cl)cc1-c1nc(Nc2ccncc2)c2nccnc2n1 -0.014
Cc1cc(Nc2cc(N3CCN(C)CC3)nc(Sc3ccc(NC(=O)C4CC4)cc3)n2)n[nH]1 [tozasertib] 0.079
c1cc(OCCN2CCCCC2)cc(-c2n[nH]c3ccc(-c4nnc[nH]4)cc23)c1 -0.051
C/C(=N\NC(=O)c1cccc(S(=O)(=O)N2CCOCC2)c1)c1cc(Cl)ccc1O -0.06
O=C(Nc1cccc(Nc2ncc(Br)c(NCCc3cnc[nH]3)n2)c1)N1CCCC1 -0.033
NC1(c2ccc(-c3nc4ccn5c(=O)[nH]nc5c4cc3-c3ccccc3)cc2)CCC1 -0.01
Cc1cccc(-c2[nH]c(C(C)(C)C)nc2-c2ccc3nccnc3c2)n1 -0.067
CC(C)N(C[C@H]1O[C@@H](n2cnc3c(N)ncnc32)[C@H](O)[C@@H]1O)[C@H]1C[C@@H](CCc2nc3cc(C(C)(C)C)ccc3[nH]2)C1 [pinometostat] -0.031
COc1cc2nc(-c3cc(F)ccc3O)nc(N[C@@H]3CNC[C@H]3C(C)(C)O)c2cc1OC -0.094
CNC(=O)c1ccccc1Nc1nc(Nc2ccc(N3CCOCC3)cc2OC)ncc1Cl 0.062
O=C(Nc1nc2ccccc2n1CCN1CCOCC1)c1cccc([N+](=O)[O-])c1 [IRAK-1-4 Inhibitor I] 0.093
C[C@@H](Oc1cc(-c2cnn(C3CCNCC3)c2)cnc1N)c1c(Cl)ccc(F)c1Cl [crizotinib] 0.054
COc1cc(Nc2ncc3c(n2)-c2ccc(Cl)cc2C(c2c(F)cccc2OC)=NC3)ccc1C(=O)O [alisertib] -0.134
CN1CC[C@H](c2c(O)cc(O)c3c(=O)cc(-c4ccccc4Cl)oc23)[C@H](O)C1 [alvocidib] 0.027
CN1CCc2c(c3ccccc3n2Cc2ccc(C(=O)NO)cc2)C1 [Tubastatin A] -0.028
O=C1c2ccccc2-c2n[nH]c3cccc1c23 0.033
CNCc1ccc(-c2[nH]c3cc(F)cc4c3c2CCNC4=O)cc1 [rucaparib] -0.028
COc1cccc2cc(-c3nc([C@H]4CC[C@H](C(=O)O)CC4)n4ncnc(N)c34)[nH]c12 0.06
Cc1ccc2c(=O)c3ccccc3n(CCCN)c2c1C 0.215
O=C1NC(=O)C(c2cnc3ccccn23)=C1c1cn2c3c(cc(F)cc13)CN(C(=O)N1CCCCC1)CC2 -0.087
COc1ccc(Cn2ccc3ccc(C(=O)NO)cc32)cc1 -0.098
CN(C)CC(=O)Nc1ccc2[nH]c(=O)c3ccccc3c2c1 0.09
COc1cc(C(=O)O)ccc1NC(=O)[C@@H]1N[C@@H](CC(C)(C)C)[C@](C#N)(c2ccc(Cl)cc2F)[C@H]1c1cccc(Cl)c1F [idasanutlin] -0.049
O=C1NC(=NCc2cccs2)S/C1=C\c1ccc2ncccc2c1 -0.006
NC(=O)c1cnc(N[C@@H]2CCCC[C@@H]2N)nc1Nc1cccc(-n2nccn2)c1 0.091
Cc1ccc(-n2nc(C(C)(C)C)cc2NC(=O)Nc2ccc(OCCN3CCOCC3)c3ccccc23)cc1 [doramapimod] 0.005
NC1(Cc2ccc(Cl)cc2)CCN(c2ncnc3[nH]ccc23)CC1 -0.016
CC(=O)c1cnc2ccc(-c3cc(Cl)c(O)c(Cl)c3)nc2c1N[C@H]1CC[C@H](CN(C)C)CC1 -0.197
